Laboratory results reported in the supplement of paper PMC10849652.
Of roughly 7,900 targets only a part is listed; those with a hit were picked by preference. About 0.6% of all pairs of compound and target were hits.

Legend:
Experiment in all cases: log2 fold change, soluble protein after heating vs DMSO (PISA); higher = thermal stabilisation; K562 cells, 10 uM, 30 min; active = over 0.2 and 3.5 SD of the protein, either way, in both replicates (recomputed)
[1] = compound: Cc1ccc(NC(=O)c2ccc(CN3CC[C@H](N(C)C)C3)c(C(F)(F)F)c2)cc1Nc1nccc(-c2cncnc2)n1 [bafetinib]
How it was run: (§1)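 K562 cells (2×10^6 cells/mL) were treated with 10 μM compound for 30 min, and aliquots were heated for 3 min over 48°C-58°C. Pooled aliquots were extracted in PBS with 0.5% NP-40 at 4°C, and the supernatant after 21,000xg for 90 min was measured by TMTpro 16plex LC-MS/MS with channel sums equalised. Reported thermal stability, relative to control samples and from duplicates, is a log2 fold change.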

[2] = compound: Cc1cccc(CC(=O)N2CCc3c2ccc(-c2cn(C)c4ncnc(N)c24)c3F)n1
How it was run: as §1

[3] = compound: Cc1nc(Nc2ncc(C(=O)Nc3c(C)cccc3Cl)s2)cc(N2CCN(CCO)CC2)n1 [dasatinib]
How it was run: as §1

[4] = compound: Cn1cc(-c2ccc3c(c2)CCN3C(=O)Cc2cccc(C(F)(F)F)c2)c2c(N)ncnc21
How it was run: as §1

[5] = compound: Cn1cc(-c2ccc3nnc(C(F)(F)c4ccc5ncccc5c4)n3n2)cn1
How it was run: as §1

[6] = compound: Cn1cncc1[C@@](N)(c1ccc(Cl)cc1)c1ccc2c(c1)c(-c1cccc(Cl)c1)cc(=O)n2C [tipifarnib]
How it was run: as §1

[7] = compound: NC(=O)Nc1cc(-c2cccc(F)c2)sc1C(=O)N[C@H]1CCCNC1
How it was run: as §1

[8] = compound: NC(=O)c1cnc(N[C@@H]2CCCC[C@@H]2N)nc1Nc1cccc(-n2nccn2)c1
How it was run: as §1

[9] = compound: NCC(=O)Nc1ccc(-n2nc(C(F)(F)F)cc2-c2ccc3c(ccc4ccccc43)c2)cc1
How it was run: as §1

[10] = compound: Nc1ccccc1NC(=O)c1ccc(CNC(=O)OCc2cccnc2)cc1 [entinostat]
How it was run: as §1

[11] = compound: O=C(CCCCCCC(=O)Nc1ccccc1)NO [vorinostat]
How it was run: as §1

[12] = compound: O=C(CCCCCCNC(=O)c1cnc(N(c2ccccc2)c2ccccc2Cl)nc1)NO [citarinostat]
How it was run: as §1

[13] = compound: O=C1NC(=O)C(c2cnc3ccccn23)=C1c1cn2c3c(cc(F)cc13)CN(C(=O)N1CCCCC1)CC2
How it was run: as §1

[14] = compound: c1cc(OCCN2CCCCC2)cc(-c2n[nH]c3ccc(-c4nnc[nH]4)cc23)c1
How it was run: as §1

[15] = compound: Cc1cn(-c2cc(NC(=O)c3ccc(C)c(Nc4nccc(-c5cccnc5)n4)c3)cc(C(F)(F)F)c2)cn1 [nilotinib]
How it was run: as §1

[16] = compound: Cc1nc(Nc2n[nH]c3c2CN(C(=O)N[C@H](CN(C)C)c2ccccc2)C3(C)C)c2sccc2n1
How it was run: as §1

[17] = compound: Cc1ncc(-c2ccnc(Nc3ccc(S(C)(=O)=O)cc3)n2)n1C(C)C
How it was run: as §1

[18] = compound: FC(F)(F)c1ccc(/C=C/c2nc(COc3ccc(CCCCn4ccnn4)cc3)co2)cc1 [mubritinib]
How it was run: as §1

[19] = compound: NC1(c2ccc(-c3nc4ccn5c(=O)[nH]nc5c4cc3-c3ccccc3)cc2)CCC1
How it was run: as §1

[20] = compound: O=C(O)c1ccc2c(c1)nc(Nc1cccc(Cl)c1)c1ccncc12 [silmitasertib]
How it was run: as §1

Measured: log2 fold change

BRD8 isoform 2 (UniProt Q9H0E9)
UniProt Q9H0E9, sequence (Q9H0E9 whole entry, looked up): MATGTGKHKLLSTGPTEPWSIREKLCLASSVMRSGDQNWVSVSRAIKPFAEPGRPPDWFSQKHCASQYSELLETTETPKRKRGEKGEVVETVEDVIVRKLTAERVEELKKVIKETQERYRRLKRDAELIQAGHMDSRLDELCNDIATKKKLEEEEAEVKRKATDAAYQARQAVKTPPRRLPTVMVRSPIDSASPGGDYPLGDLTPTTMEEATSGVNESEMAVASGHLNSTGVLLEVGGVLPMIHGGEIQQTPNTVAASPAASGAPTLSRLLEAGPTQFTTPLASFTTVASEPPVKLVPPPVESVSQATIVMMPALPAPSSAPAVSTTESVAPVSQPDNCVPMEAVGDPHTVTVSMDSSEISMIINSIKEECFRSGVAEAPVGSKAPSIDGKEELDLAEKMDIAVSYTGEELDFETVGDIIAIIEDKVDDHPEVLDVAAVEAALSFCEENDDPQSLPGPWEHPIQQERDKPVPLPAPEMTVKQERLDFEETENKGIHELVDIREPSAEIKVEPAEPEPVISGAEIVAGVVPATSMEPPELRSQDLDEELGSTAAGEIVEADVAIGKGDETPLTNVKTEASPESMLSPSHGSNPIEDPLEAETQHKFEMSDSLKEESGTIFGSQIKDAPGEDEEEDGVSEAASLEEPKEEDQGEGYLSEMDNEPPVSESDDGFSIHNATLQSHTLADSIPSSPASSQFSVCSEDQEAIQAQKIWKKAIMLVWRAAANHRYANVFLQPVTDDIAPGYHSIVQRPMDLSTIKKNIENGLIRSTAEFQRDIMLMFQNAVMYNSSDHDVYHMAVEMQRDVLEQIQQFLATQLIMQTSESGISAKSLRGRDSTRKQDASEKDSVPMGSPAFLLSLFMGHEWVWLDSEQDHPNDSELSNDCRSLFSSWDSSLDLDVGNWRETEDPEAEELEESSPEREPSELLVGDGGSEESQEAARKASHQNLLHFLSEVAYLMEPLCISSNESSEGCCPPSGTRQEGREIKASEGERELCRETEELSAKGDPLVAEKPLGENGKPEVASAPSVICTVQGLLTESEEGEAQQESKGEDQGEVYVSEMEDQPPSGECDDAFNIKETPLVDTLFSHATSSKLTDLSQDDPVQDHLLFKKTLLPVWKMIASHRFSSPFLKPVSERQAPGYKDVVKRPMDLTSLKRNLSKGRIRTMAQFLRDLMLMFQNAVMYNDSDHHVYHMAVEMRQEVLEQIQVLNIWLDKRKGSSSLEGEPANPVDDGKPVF
inactive: [1] -0.057 | [2] 0.064 | [3] -0.136 | [4] -0.022 | [5] -0.038 | [6] -0.038 | [7] -0.016 | [8] -0.205 | [9] -0.13 | [10] 0.039 | [11] -0.092 | [12] -0.019 | [13] 0.102 | [14] -0.09

AKNA (UniProt Q7Z591)
inactive: [4] -0.134 | [6] 0.215 | [7] -0.069
active: [10] 1.72

AUNIP isoform 2 (UniProt Q9H7T9)
active: [6] -0.844
inactive: [3] -0.284 | [4] -0.006 | [7] -0.194 | [8] -0.037 | [9] 0.073 | [10] 0.003

BRAF, A0A2R8Y8E0
inactive: [15] -0.419 | [16] 0.112 | [17] -0.236 | [5] 0.052 | [18] 0.113 | [8] 0.214 | [19] -0.31 | [20] -0.064

BRD2 isoform 2 (UniProt P25440)
inactive: [1] 0.136 | [2] 0.476 | [3] -0.32 | [4] 0.11 | [6] -0.171 | [7] -0.01 | [8] -0.209 | [9] -0.112 | [10] -0.159 | [11] -0.214

ARL4A (UniProt P40617)
inactive: [1] 0.145 | [18] 0.078 | [8] -0.276 | [19] -0.117 | [20] 0.068

AFG1L (UniProt Q8WV93)
UniProt Q8WV93, sequence (Q8WV93 whole entry, looked up): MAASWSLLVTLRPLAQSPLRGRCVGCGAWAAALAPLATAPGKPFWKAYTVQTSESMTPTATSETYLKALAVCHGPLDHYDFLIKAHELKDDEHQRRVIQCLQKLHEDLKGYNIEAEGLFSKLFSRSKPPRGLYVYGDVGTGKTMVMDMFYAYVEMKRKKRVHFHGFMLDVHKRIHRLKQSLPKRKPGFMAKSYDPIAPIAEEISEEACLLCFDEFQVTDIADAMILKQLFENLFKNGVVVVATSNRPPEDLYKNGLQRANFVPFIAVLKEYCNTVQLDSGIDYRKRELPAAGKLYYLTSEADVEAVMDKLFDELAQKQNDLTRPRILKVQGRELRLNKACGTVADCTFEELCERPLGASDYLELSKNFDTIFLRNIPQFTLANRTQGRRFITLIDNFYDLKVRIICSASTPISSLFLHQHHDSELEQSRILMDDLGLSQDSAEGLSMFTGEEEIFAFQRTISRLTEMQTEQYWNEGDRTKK
inactive: [1] -0.041 | [15] -0.061 | [16] -0.048 | [3] -0.023 | [17] 0.043 | [4] 0.077 | [5] 0.109 | [6] 0.19 | [18] 0.031 | [7] -0.021 | [8] 0.008 | [19] 0.019 | [9] -0.178 | [10] 0.095 | [12] -0.004 | [20] 0.009 | [13] -0.009 | [14] -0.057

AGAP3 isoform 4 (UniProt Q96P47)
inactive: [1] -0.144 | [15] 0.138 | [16] -0.016 | [17] -0.049 | [4] -0.077 | [5] -0.082 | [6] -0.012 | [18] -0.156 | [7] 0.034 | [8] -0.128 | [19] -0.001 | [10] 0.021 | [12] -0.063 | [20] -0.019 | [13] 0.127 | [14] -0.18

BAP18 isoform 3 (UniProt Q8IXM2)
UniProt Q8IXM2, sequence (Q8IXM2 whole entry, looked up): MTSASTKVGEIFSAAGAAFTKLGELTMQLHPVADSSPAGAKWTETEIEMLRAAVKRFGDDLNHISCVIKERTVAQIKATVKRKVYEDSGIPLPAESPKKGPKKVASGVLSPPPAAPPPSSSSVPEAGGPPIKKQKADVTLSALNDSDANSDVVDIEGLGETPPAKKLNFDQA
inactive: [2] -0.182 | [18] 0.117 | [19] -0.042 | [11] 0.192 | [20] -0.119

AARSD1 (UniProt Q9BTE6)
UniProt Q9BTE6, sequence (Q9BTE6 whole entry, looked up): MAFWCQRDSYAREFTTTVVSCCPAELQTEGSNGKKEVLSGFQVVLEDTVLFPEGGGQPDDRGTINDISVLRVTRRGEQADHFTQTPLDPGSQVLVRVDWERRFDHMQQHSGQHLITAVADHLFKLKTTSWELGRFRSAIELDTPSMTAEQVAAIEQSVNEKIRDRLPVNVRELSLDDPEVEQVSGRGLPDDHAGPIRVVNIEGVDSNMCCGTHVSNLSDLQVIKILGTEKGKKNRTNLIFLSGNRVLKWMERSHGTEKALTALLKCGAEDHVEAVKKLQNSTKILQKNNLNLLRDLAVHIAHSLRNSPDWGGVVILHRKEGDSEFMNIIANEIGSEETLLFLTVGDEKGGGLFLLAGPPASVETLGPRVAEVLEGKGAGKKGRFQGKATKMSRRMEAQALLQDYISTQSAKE
inactive: [1] 0.142 | [15] 0.029 | [16] -0.078 | [3] -0.606 | [17] -0.012 | [4] 0.121 | [6] -0.19 | [18] 0.066 | [8] -0.066 | [19] -0.048 | [12] 0.144 | [20] 0.137 | [14] 0.066

ALDH2 isoform 2 (UniProt P05091)
UniProt P05091, sequence (P05091 whole entry, looked up): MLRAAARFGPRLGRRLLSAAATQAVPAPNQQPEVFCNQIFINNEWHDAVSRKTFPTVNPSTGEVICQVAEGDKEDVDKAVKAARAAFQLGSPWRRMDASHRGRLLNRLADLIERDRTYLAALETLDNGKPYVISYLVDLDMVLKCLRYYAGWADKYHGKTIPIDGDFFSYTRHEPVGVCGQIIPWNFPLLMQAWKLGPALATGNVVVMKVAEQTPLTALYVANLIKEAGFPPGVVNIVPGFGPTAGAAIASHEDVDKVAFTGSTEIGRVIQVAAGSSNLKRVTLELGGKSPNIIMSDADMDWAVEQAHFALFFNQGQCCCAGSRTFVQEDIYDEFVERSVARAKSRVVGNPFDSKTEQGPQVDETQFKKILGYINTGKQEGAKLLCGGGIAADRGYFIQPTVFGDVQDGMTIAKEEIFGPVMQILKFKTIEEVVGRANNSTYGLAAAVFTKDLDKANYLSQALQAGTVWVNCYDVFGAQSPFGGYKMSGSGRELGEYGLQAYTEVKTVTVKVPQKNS
inactive: [1] -0.029 | [2] -0.124 | [5] 0.244 | [6] 0.015 | [7] -0.345 | [8] -0.389 | [9] -0.351 | [10] -0.14 | [11] 0.083 | [12] -0.055 | [13] 0.051 | [14] -0.36

ABCA3 (UniProt Q99758)
inactive: [1] 0.164 | [2] -0.053 | [3] -0.027 | [4] -0.022 | [5] 0.019 | [6] 0.058 | [7] 0.021 | [8] -0.001 | [9] -0.196 | [10] -0.064 | [11] 0.02 | [12] 0.021 | [13] 0.134 | [14] 0

ARMC8 isoform 6 (UniProt Q8IUR7)
UniProt Q8IUR7, sequence (Q8IUR7 whole entry, looked up): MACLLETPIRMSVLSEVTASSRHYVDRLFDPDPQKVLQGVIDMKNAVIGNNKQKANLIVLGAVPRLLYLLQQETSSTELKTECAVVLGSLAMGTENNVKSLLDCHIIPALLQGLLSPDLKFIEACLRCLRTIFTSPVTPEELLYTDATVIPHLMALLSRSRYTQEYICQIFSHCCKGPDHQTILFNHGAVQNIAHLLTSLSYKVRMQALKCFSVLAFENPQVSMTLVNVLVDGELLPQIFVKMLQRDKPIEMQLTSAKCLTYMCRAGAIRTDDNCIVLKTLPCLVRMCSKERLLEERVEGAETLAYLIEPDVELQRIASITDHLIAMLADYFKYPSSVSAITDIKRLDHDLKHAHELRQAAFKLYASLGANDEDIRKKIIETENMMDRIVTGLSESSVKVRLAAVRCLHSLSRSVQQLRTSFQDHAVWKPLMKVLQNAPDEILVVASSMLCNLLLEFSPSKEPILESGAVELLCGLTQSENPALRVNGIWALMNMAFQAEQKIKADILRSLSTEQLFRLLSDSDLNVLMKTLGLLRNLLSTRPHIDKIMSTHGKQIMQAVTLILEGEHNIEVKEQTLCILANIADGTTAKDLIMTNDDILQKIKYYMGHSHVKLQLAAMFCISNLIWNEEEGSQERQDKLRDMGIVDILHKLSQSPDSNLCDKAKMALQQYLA
inactive: [1] -0.012 | [15] -0.034 | [16] -0.079 | [17] -0.052 | [8] -0.023 | [9] 0.025

AP2M1 (UniProt C9JTK4)
inactive: [1] -0.174 | [15] -0.02 | [16] 0.212 | [3] 0.029 | [17] -0.161 | [4] -0.17 | [18] 0.08 | [7] -0.07 | [8] -0.149 | [19] -0.111 | [9] -0.261 | [10] 0.043 | [12] -0.132 | [20] 0.116 | [13] -0.267 | [14] 0.024

ACOX3 (UniProt O15254)
inactive: [1] 0.053 | [15] 0.159 | [16] -0.028 | [17] 0.107 | [4] -0.009 | [6] 0.272 | [18] -0.241 | [7] -0.084 | [8] 0.004 | [19] -0.09 | [9] 0.16 | [10] 0.071 | [12] 0.287 | [20] -0.302 | [13] -0.022 | [14] -0.016

ARHGAP4 isoform 2 (UniProt P98171)
inactive: [15] -0.137 | [16] 0.436 | [3] -0.097 | [17] -0.174 | [4] -0.06 | [5] -0.046 | [6] 0.161 | [18] -0.164 | [7] 0.197 | [8] -0.079 | [19] 0.021 | [9] -0.036 | [10] 0.081 | [12] 0.047 | [20] -0.043 | [14] -0.097
active: [1] 0.709

ATXN7L3 isoform 2 (UniProt Q14CW9)
inactive: [1] -0.123 | [15] 0.024 | [16] 0.043 | [17] -0.054 | [5] 0.03 | [18] 0.086 | [7] 0.182 | [8] 0.033 | [19] 0.207 | [10] -0.346 | [12] -0.087 | [20] -0.373 | [14] 0.051

AZI2 (UniProt Q9H6S1)
inactive: [1] -0.049 | [15] 0.179 | [16] 0.481 | [17] 0.099 | [5] 0.105 | [7] -0.094 | [9] -0.152 | [10] 0.041 | [12] -0.014 | [14] -0.028

ALKBH4 (UniProt Q9NXW9)
active: [19] -0.427
inactive: [1] 0.038 | [2] 0.087 | [3] 0 | [4] -0.022 | [5] 0.017 | [6] -0.001 | [18] -0.122 | [7] -0.009 | [8] -0.051 | [9] 0.097 | [10] -0.058 | [11] -0.031 | [12] 0.079 | [20] 0.165 | [13] 0 | [14] -0.014

BRMS1 (UniProt Q9HCU9)
UniProt Q9HCU9, sequence (Q9HCU9 whole entry, looked up): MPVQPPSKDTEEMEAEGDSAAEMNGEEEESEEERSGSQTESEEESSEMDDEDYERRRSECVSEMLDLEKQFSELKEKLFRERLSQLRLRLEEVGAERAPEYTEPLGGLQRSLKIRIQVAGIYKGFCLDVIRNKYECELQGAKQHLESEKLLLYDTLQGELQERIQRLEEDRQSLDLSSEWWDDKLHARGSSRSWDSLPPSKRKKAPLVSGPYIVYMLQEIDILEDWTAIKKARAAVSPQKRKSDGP
inactive: [2] 0.029 | [3] 0.035 | [18] 0.179 | [8] 0.15 | [19] 0.121 | [11] -0.053 | [12] -0.097 | [20] -0.042 | [13] -0.033 | [14] -0.178

BRAF (UniProt P15056)
UniProt P15056, sequence (P15056 whole entry, looked up): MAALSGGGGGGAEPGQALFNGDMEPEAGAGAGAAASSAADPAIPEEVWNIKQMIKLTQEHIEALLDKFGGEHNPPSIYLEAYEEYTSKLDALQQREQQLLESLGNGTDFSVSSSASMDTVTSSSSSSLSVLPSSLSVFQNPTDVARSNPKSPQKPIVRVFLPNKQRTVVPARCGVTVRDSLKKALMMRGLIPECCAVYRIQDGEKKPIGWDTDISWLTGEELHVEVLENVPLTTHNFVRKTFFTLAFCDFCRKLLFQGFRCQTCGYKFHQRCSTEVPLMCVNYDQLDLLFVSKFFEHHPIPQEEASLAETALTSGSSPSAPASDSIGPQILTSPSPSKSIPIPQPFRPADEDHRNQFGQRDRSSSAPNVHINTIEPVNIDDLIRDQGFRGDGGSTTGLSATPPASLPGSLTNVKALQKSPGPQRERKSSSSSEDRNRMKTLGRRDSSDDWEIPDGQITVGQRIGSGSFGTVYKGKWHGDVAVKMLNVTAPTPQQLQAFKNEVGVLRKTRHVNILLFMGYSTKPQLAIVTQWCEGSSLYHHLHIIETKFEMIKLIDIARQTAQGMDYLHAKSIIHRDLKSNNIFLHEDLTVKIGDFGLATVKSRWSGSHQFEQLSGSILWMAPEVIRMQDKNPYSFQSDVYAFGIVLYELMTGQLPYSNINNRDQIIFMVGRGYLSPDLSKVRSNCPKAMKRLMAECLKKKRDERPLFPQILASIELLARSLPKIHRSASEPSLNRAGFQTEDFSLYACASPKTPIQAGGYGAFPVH
inactive: [1] 0.067 | [2] 0.019 | [16] -0.099 | [17] -0.014 | [4] 0.03 | [5] 0.01 | [6] -0.034 | [18] -0.059 | [7] -0.102 | [8] -0.079 | [9] -0.046 | [10] 0.009 | [11] 0.012 | [12] -0.002 | [20] 0.024 | [13] -0.007 | [14] -0.067

AFDN isoform 1 (UniProt P55196)
inactive: [1] -0.053 | [2] -0.077 | [3] -0.152 | [4] -0.027 | [5] 0.07 | [18] 0.031 | [7] -0.016 | [8] 0.048 | [19] -0.043 | [9] -0.031 | [10] 0.047 | [11] -0.033 | [12] 0.079 | [20] 0.002 | [13] -0.054 | [14] -0.141

APOBEC3G (UniProt Q9HC16)
UniProt Q9HC16, sequence (Q9HC16 whole entry, looked up): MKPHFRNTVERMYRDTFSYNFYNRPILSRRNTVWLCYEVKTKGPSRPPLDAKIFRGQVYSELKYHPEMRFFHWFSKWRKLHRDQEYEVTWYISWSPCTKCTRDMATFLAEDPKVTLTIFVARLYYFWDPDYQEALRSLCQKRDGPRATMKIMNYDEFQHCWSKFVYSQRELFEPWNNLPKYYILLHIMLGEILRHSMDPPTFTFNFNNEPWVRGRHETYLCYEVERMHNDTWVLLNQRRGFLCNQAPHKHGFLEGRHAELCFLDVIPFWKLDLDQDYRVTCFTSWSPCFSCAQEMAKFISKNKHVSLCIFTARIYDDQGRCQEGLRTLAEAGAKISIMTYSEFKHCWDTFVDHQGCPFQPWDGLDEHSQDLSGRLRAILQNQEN
inactive: [1] -0.016 | [15] 0.028 | [16] 0.079 | [3] 0.075 | [17] 0.028 | [5] -0.042 | [6] -0.012 | [18] 0.03 | [7] 0.046 | [8] 0.149 | [19] 0.061 | [9] -0.027 | [10] 0.026 | [12] 0.125 | [20] 0.116 | [13] 0.202 | [14] -0.013
